Screening results (PubChem)
In the library only some 7.4% were active in any assay of this set; here they are far more common.
HEK293 tox: HEK 293 cell cytotoxicity | HEK 293 viability, ATP luminescence (CellTiter-Glo), 48-72 h | Potency, µM (top dose mostly 115 µM), usual class: inhibitors | hit rate 6.6% among 94,000 | AID 1345083; also: nearly all actives have a fitted effect of over 60% in size
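250 HEK 293 cells/well; compound by pintool; incubated 48 or 72 hr at 37 degree Celsius; CellTiter-Glo added, 10 min RT, luminescence imaged.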
NIH3T3 tox: cytotoxic compounds in NIH 3T3 cells; hit rate 4.3% among 94,000; NIH 3T3 viability, CellTiter-Glo ATP luminescence, 48-72 h; Potency, µM (series often up to 96.7 µM), usual class: inhibitors; AID 1345082; also: nearly all actives have a fitted effect of over 55% in size
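ATP-dependent luminescence (CellTiter-Glo) served as the viability signal for NIH 3T3 cells treated with compound for 48 or 72 hr at 37 °C.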
FLuc inh: inhibitors of firefly (Photinus pyralis) luciferase; purified P. pyralis luciferase, luminescence, biochemical; Potency, µM (series often up to 115 µM), actives largely listed as inhibitors; hit rate 2.5% among 76,000; also: nearly all actives have a fitted effect of over 65% in size
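Cell-free enzyme assay, 10nM P. pyralis luciferase, luciferin and ATP each at 10uM. Inhibition profiled over a 6-point titration, read as luminescence.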
SNCA expr inhib: reduces expression of the alpha-synuclein gene. Potency, µM (highest dose often 57.2 µM), most hits filed as inhibitors. hit rate 0.17% among 140,000. HEK-293 SNCA-luciferase knock-in, luminescence, 24 h; also: nearly all actives have a fitted effect of over 45% in size
NPR1 antag: blocks ANP-stimulated signaling of human Npr1 receptor. Potency, µM (titrated, usually from 46.3 µM), actives largely listed as inhibitors. HEK293 hNpr1 GloSensor cGMP, ANP-stimulated luminescence. hit rate 1.6% among 76,000. AID 1347048. P16066; calls by dose curve; also: nearly all actives have a fitted effect of over 60% in size
Target sequence (P16066 whole entry, looked up): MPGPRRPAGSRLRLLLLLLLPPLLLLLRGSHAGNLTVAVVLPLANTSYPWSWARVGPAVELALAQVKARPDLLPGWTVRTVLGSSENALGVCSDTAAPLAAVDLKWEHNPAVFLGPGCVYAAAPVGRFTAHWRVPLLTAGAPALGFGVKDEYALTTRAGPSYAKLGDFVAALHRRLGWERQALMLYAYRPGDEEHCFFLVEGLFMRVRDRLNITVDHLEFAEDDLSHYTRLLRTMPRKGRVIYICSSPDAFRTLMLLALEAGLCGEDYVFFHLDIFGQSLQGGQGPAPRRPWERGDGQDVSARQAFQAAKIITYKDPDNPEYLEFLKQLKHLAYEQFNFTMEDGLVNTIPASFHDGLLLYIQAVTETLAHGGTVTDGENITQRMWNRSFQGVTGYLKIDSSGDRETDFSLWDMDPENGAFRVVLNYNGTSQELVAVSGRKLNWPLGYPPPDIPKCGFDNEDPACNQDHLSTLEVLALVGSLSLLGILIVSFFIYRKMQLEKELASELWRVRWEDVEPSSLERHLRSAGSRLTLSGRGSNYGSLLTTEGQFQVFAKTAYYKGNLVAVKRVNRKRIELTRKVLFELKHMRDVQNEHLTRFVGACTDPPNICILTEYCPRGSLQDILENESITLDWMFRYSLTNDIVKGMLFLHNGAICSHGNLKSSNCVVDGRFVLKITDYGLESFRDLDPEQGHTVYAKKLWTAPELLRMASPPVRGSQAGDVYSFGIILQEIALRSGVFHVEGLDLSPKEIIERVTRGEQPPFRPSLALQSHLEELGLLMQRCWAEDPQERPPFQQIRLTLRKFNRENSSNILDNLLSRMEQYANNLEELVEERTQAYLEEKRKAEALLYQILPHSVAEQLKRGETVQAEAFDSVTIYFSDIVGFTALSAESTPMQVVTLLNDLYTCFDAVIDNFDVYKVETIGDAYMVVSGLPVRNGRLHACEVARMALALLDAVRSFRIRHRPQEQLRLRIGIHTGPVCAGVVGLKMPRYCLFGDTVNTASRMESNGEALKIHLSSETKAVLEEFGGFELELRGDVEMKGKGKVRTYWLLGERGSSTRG
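HEK293 cells stably expressing human Npr1 and cGMP GloSensor pGS-40F, loaded 2 h with 2% GloSensor reagent, given compound 30 min at room temperature. Luminescence read before and 20 min after 0.1 nM hNppA.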
HEK293 viab: counter-screen for SNCA expression inhibitors: cell viability | HEK-293-SNCA-luc viability, GF-AFC fluorescence, 24 h | Potency, µM (doses to about 57.1 µM), most hits filed as cytotoxic | hit rate 0.12% among 150,000 | AID 1671193; also: nearly all actives have a fitted effect of over 30% in size
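HEK-293-SNCA-luc cells (1500/well) plated 24 h, then exposed 24 h to a dilution series; GF-AFC added 30 min at 37C, fluorescence 405/540 nm; normalised to medium-only and DMSO wells, Hill fit.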
Npr1 antag conf: hNpr1 antagonism, confirmation assay; shares compounds with NPR1 antag; HEK293 hNpr1 cGMP GloSensor luminescence, ANP-stimulated; Potency, µM (highest dose often 57.6 µM), usual class: inhibitors; hit rate 76% among 1,400; AID 1347044; calls by dose curve; also: nearly all actives have a fitted effect of over 70% in size
NPR2 antag: antagonizes human Npr2, subtype selectivity check; shares compounds with NPR1 antag; HEK293 hNpr2 GloSensor cGMP luminescence, CNP-stimulated; Potency, µM (top dose mostly 57.6 µM), usual class: inhibitors; hit rate 67% among 1,400; calls by dose curve; also: nearly all actives have a fitted effect of over 70% in size
FLuc inh counter: counter-screen for Npr1 antagonists: firefly luciferase inhibitors | hit rate 0.7% among 1,400 | purified FLuc enzyme, luminescence, Km substrate | shares compounds with NPR1 antag | Potency, µM (titrated, usually from 57.6 µM), usual class: inhibitors; also: series mostly up to about 58 µM
GloSensor cGMP: reduces cGMP signal in GloSensor control cells; shares compounds with NPR1 antag; HEK293 GloSensor cGMP, SNP-stimulated, luminescence; Potency, µM (series often up to 57.6 µM), most hits filed as inhibitors; hit rate 69% among 1,400; calls by dose curve; also: nearly all actives have a fitted effect of over 70% in size
Of the large screens only hits and unclear results are named; the others gave an inactive call (follow-up assays come after a bar, where shown). Unless noted, calls follow the shape of the dose curve; as a rule, active = well fitted curve in the direction sought with a large enough effect; inconclusive = small, poorly fitted or top-dose-only effect, or another doubt; inactive = no such curve, though single readings can be large; an effect the other way counts as inactive or inconclusive.

COCCOCC(=O)N1[C@H]2CC[C@@H]1c1cnc(-c3ccc(F)cc3)nc1C2	NIH3T3 tox inconclusive
COc1cc2c(cc1Oc1cccc(N(C)C)c1)NC(=O)C21CCN(Cc2ccccc2)CC1	HEK293 tox 28.2µM, NIH3T3 tox 25.1µM, SNCA expr inhib inconclusive, NPR1 antag 11.2µM | Npr1 antag conf 17.2µM | NPR2 antag 19.3µM | FLuc inh counter inactive | GloSensor cGMP 9.68µM
O=C(Cc1ccccc1)N1Cc2ccccc2CC2(CCCN2Cc2ccncc2)C1 (stereo not drawn)	HEK293 tox inconclusive (no result: FLuc inh, NPR1 antag)
C[C@H]1CN(CC[C@H](O)C2CCCCC2)CC[C@@]1(C)c1cccc(O)c1	none (no result: HEK293 tox, NIH3T3 tox, FLuc inh, SNCA expr inhib, NPR1 antag)
O=C(N1CCCCC1Cc1ccccc1)n1cc(-c2ccc(-c3ccccc3)cc2)nn1 (stereo not drawn)	none (no result: HEK293 tox, NIH3T3 tox, FLuc inh, SNCA expr inhib, NPR1 antag)
CCn1nccc1C(=O)N1[C@H]2CC[C@@H]1c1cnc(-c3ccccc3)nc1C2	HEK293 tox inconclusive, NPR1 antag 12.6µM | Npr1 antag conf 17.2µM | NPR2 antag 21.7µM | FLuc inh counter inactive | GloSensor cGMP 15.3µM
O=C(c1ccsc1)N1[C@H]2CC[C@@H]1c1cnc(-c3ccc(F)cc3)nc1C2	HEK293 tox 39.8µM, NPR1 antag 8.91µM | Npr1 antag conf 13.7µM | NPR2 antag 10.9µM | FLuc inh counter inactive | GloSensor cGMP 12.2µM
O=C(O)C1=NOC2CN(Cc3cncs3)CC12 (stereo not drawn)	none (no result: FLuc inh, NPR1 antag)
C[C@H]1C/C=C/[C@H]2[C@@H]3O[C@]3(C)[C@@H](C)[C@H]3[C@H](Cc4ccccc4)NC(=O)[C@]32OC(=O)O/C=C/[C@@](C)(O)C1=O	none (no result: HEK293 tox, NIH3T3 tox, FLuc inh, SNCA expr inhib, NPR1 antag)
CCC(CC)c1cc([C@H]2CN3CC[C@H]2C[C@@H]3CNC(=O)COc2ccccc2)nc(-c2ccncc2)n1	HEK293 tox 28.2µM, NIH3T3 tox 22.4µM, SNCA expr inhib inconclusive, NPR1 antag 11.2µM, HEK293 viab inconclusive | Npr1 antag conf 17.2µM | NPR2 antag 17.2µM | FLuc inh counter inactive | GloSensor cGMP inactive
C[C@]12CC[C@H](O)CC1=CC[C@@H]1C2CC[C@]2(C)[C@@H](C3=CC(=O)OC3)CC[C@]12O (stereo partly drawn)	none (no result: HEK293 tox, NIH3T3 tox, FLuc inh, SNCA expr inhib, NPR1 antag)
CCCS(=O)(=O)N1[C@H]2CC[C@@H]1c1cnc(-c3ccc(F)cc3)nc1C2	HEK293 tox inconclusive, NIH3T3 tox inconclusive, NPR1 antag 17.8µM | Npr1 antag conf 17.2µM | NPR2 antag 19.3µM | FLuc inh counter inactive | GloSensor cGMP 13.7µM
COc1cc2c(cc1Oc1cccc(N(C)C)c1)NC(=O)C21CCN(Cc2cccc(O)c2)CC1	HEK293 tox 25.1µM, NIH3T3 tox inconclusive, NPR1 antag 11.2µM | Npr1 antag conf 19.3µM | NPR2 antag 21.7µM | FLuc inh counter inactive | GloSensor cGMP 17.2µM
COc1ccccc1C(=O)N1[C@H]2CC[C@@H]1c1cnc(-c3ccc(F)cc3)nc1C2	HEK293 tox inconclusive, NIH3T3 tox inconclusive, NPR1 antag 8.91µM | Npr1 antag conf 17.2µM | NPR2 antag 15.3µM | FLuc inh counter inactive | GloSensor cGMP 12.2µM
CCn1ccc(C(=O)N2[C@H]3CC[C@@H]2c2cnc(-c4ccc(F)cc4)nc2C3)n1	HEK293 tox inconclusive
O=C(Cc1ccc(Cl)cc1)N1Cc2ccccc2CC2(CCCN2CC2CCNC2)C1 (stereo not drawn)	HEK293 tox 28.2µM, NIH3T3 tox 15.8µM (no result: FLuc inh, NPR1 antag) | Npr1 antag conf 21.7µM | NPR2 antag 6.11µM | FLuc inh counter inactive | GloSensor cGMP inactive
COc1cc2c(cc1Oc1cccc(N(C)C)c1)NC(=O)C21CCN(c2ncc(F)cn2)CC1	NIH3T3 tox inconclusive
O=C(CC1CCCC1)N1[C@H]2CC[C@@H]1c1cnc(-c3ccc(F)cc3)nc1C2	HEK293 tox inconclusive, NPR1 antag 3.98µM | Npr1 antag conf 4.32µM | NPR2 antag 6.11µM | FLuc inh counter inactive | GloSensor cGMP 4.32µM
